High-throughput results as filed in PubChem BioAssay.
This is a sample that favours compounds with a hit; in the whole collection about 7.3% have one here.
Rab9 promoter act – Rab9 promoter activation | Huh7 Rab9 promoter-luciferase reporter, luminescence, 24 h | Potency, µM (titrated, usually from 9.22 µM), inactives show top-dose activation, negative = inhibition, hits mostly activators | 2.8% of 320,000 active | AID 485297; further: % of control where 0% means no effect; nearly all actives have a fitted effect of over 60% in size
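Luciferase signal after 10 min detection reagent at ambient indicates Rab9 promoter upregulation; stably transfected Huh7 cells were treated 24 h with compound in DMSO at 37 °C, 5% CO2.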
NPC1 prom act – activates the NPC1 promoter; Huh7 NPC1 promoter luciferase reporter, 24 h; Potency, µM (titrated, usually from 9.22 µM), for the others: at the top dose activation, hits mostly activators; 2.4% of 320,000 active; further: % of control where 0% means no effect; nearly all actives have a fitted effect of over 60% in size
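Cells: Huh7 expressing luciferase under the NPC1 promoter, 1500/well. Seeded 2 h, compound added, incubated 24 h at 37 °C. Luciferase reagent, 10 min ambient, then luminescence.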
SMN2 splice up – enhancers of SMN2 splice variant expression | HEK293 SMN2-luciferase splicing reporter, luminescence, 30-36 h | Potency, µM (top dose mostly 46.1 µM), without a hit: at the top dose activity change, positive = activation, hits mostly activators | 2.8% of 210,000 active; further: % of control where 0% means no effect; nearly all actives have a fitted effect of over 55% in size
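HEK293 cells carry an SMN2 minigene-luciferase reporter in which exon 7 inclusion puts luciferase in frame. Cells were seeded at 2000 cells/well, attached for 10-12 hours, then exposed to compounds for 30-36 hours at 37C before ONE-Glo luminescence.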
FLuc counter – firefly luciferase modulation, counter-screen for miR-21 project; P08659; purified FLuc, Km substrates, luminescence inhibition; Potency, µM (highest dose often 57.5 µM), inactives show at the highest dose activity change, negative = inhibition, most hits filed as inhibitors; 6.9% of 360,000 active;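 further: plate controls were vehicle for no effect and reference inhibitor for full effect; nearly all actives have a fitted effect of over 55% in size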
Target sequence (P08659 whole entry, looked up): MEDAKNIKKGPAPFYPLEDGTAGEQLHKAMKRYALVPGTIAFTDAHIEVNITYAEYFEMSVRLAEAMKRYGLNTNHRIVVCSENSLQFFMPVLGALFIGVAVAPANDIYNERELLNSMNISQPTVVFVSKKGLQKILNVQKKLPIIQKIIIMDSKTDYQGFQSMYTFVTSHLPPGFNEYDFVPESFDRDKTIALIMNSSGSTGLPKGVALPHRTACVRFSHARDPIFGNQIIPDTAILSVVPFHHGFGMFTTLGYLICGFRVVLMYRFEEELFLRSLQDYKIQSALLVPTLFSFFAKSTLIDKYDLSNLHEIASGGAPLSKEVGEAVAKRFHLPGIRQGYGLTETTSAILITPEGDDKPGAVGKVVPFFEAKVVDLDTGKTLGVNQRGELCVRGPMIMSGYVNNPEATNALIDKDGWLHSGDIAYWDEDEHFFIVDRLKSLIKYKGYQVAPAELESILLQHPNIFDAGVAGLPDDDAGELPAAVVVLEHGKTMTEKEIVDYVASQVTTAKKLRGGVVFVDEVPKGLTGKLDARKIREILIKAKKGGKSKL
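Biochemical qHTS of compounds, final roughly 60 µM downward over six points, against 10 nM purified firefly luciferase using Km concentrations of substrates (10 uM D-luciferin, 10 uM ATP) in Tris acetate pH 7.5 buffer; luminescence output.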
KinaseGlo FLuc – counter-screen: inhibitors of Kinase-Glo firefly luciferase; Q27757; 0.28% of 200,000 active; Kinase-Glo luciferase, ATP luminescence, 8 min; Potency, µM (titrated, usually from 38.3 µM), inactives show at the top dose activity change, negative = inhibition, usual class: inhibitors; AID 1379; further: on the % scale 0 is the no-effect control and ±100 the full control effect; nearly all actives have a fitted effect of over 60% in size
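Compound is pinned into ATP-containing buffer (10 uM ATP, imidazole pH 7.2, 7 mM MgCl2). Kinase-Glo luciferase reagent is then added. Light output is recorded following an 8-min room-temperature incubation.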
ELG1 genotox – genotoxicity induction in ELG1-luciferase HEK293T cells | HEK293T ELG1-luciferase reporter, luminescence, 16 h | Potency, µM (top dose mostly 46 µM), for the others: at the highest dose activity change, positive = activation, actives largely listed as activators | 1.3% of 330,000 active | AID 504466; further: % of control where 0% means no effect; nearly all actives have a fitted effect of over 60% in size
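Cells (2,000/well) expressing the ELG1-luciferase fusion are dosed by pin tool and kept 16 hr at 37 °C, 5% CO2. Signal comes from ONE-Glo luciferase reagent after 30 min at room temperature.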
The depositor's hits bear a star; u = inconclusive; x = no result shown; [ ] = remark or other dose. The call rests on the fitted dose curve; in most records, active means well fitted curve in the direction sought with a large enough effect; inconclusive means small, poorly fitted or top-dose-only effect, or another doubt; inactive means no such curve, though single readings can be large; an effect the other way counts as inactive or inconclusive. Potency means the concentration at half of the fitted maximal effect.

SMILES	Rab9 promoter act	NPC1 prom act	SMN2 splice up	FLuc counter	KinaseGlo FLuc	ELG1 genotox
COc1ccc(OCC(=O)NC2CC(=O)N(c3ccc4c(c3)OCCO4)C2)cc1 (centres undefined)	x	x	x	-3%	x	x
COc1ccc(-n2ncc3c(NCCN4CCOCC4)ncnc32)cc1	u	28%	-8%	15µM*	8%	15µM*
Cc1c(C(=O)Nc2ccccc2F)cnn1-c1ccccc1	1.4µM*	2.5µM*	x	5.4µM*	x	8.2µM*
COc1ccc(/C=C2/C(=O)ON=C2c2ccccc2)cc1OC	-8%	-6%	7%	11µM*	-5%	15%
COc1ccc(C(=O)Nc2nc3ccccc3[nH]2)cc1OC	2.8µM*	2.8µM*	11µM*	15µM*	-2%	u
COc1ccc(/C(C)=N/NC(=O)OC(C)(C)C)cc1[N+](=O)[O-]	9%	1%	x	1%	x	12%
CCc1ccccc1NC(=O)c1ccc(CN2C(=O)CCn3nc(C)cc32)cc1	x	x	x	-2%	x	x
COc1cc(C2c3c(-c4ccccc4O)n[nH]c3C(=O)N2Cc2ccco2)ccc1OCC(C)C (centres undefined)	x	x	-26%	-16%	x	x
O=c1c2ccccc2c2ccccc2c(=O)n1-c1cc2c3ccccc3ccc2c2ccccc12	x	x	-11%[9.22 µM]	x	-2%[7.66 µM]	x
Cc1cccc(NC(=O)c2cc3c(=O)n(Cc4ccco4)ccc3nc2C)c1	x	x	x	-8%	x	x
COc1ccc(CC(=O)O/N=C(\N)c2ccccn2)cc1OC	0%	9%	x	-14%	x	1%
COc1cccc(-c2cc(C(=O)N3CCOCC3)no2)c1	1.4µM*	1.3µM*	x	8.5µM*	x	u
O=C(CSc1nnc(-c2ccco2)o1)c1ccccc1Cl	u	17%	22%	27µM*	2%	15%
O=C(c1ccco1)N1CCc2ccccc21	u	u	73%	u	-17%	u
CCOC(=O)CSc1nnc(-c2c[nH]c3ccccc23)o1	0%	0%	x	19µM*	x	-3%
Cc1ccc(C(CC(=O)NCC2(c3ccccc3)CCCC2)c2ccccc2)c(O)c1 (centres undefined)	x	x	-31%	-2%	x	x
COc1ccc(C(=O)Nc2cccc(NC(=O)c3cccs3)c2)cc1	19%	18%	x	9.5µM*	x	0%
CCOC(=O)c1c(NC(=O)c2c(C)noc2C)sc2c1CCCCC2	-4%	0%	0%	-1%	0%	-2%
CC[C@H]1CC[C@H]2[C@@H]3CC=C4C[C@H](OC(C)=O)[C@@H](N)C[C@@]4(C)[C@H]3CC[C@@]12C	x	x	0%[9.22 µM]	x	-2%[7.66 µM]	x
CCN(CC)C(=O)c1cc(-c2ccc3c(c2)OCO3)on1	3.5µM*	4µM*	x	9.5µM*	x	u
CN(C)/C=C/C(=O)c1ccc(-c2ccc(Cl)cc2Cl)o1	4.5µM*	u	u	9.5µM*	1%	u
Cc1cc(OC(=O)c2ccccc2Cl)cc(=O)n1C	-2%	-2%	13%	15µM*	-6%	-1%
Cc1ccccc1NC(=O)c1sc2nc3c(c(-c4ccco4)c2c1N)CCCC3	-1%	-4%	-48%	2%	-2%	-4%
Cc1ccc(N=C(c2cccs2)N2CCOCC2)cc1	24%	6%	18µM*	4%	-1%	u
CCOC(=O)C1CCCN(C(=O)c2cc(Nc3ccc(OC)cc3)nc3ccccc23)C1 (centres undefined)	x	x	-5%	15µM*	2%	x
N/C(=N\OC(=O)C1CCCCC1)c1ccc(Cl)cc1	9%	20%	x	11µM*	x	u
COc1ccccc1C(=O)Nc1ccc(Br)c2cccnc12	10%	14%	x	12µM*	x	-7%
CC(=O)c1cccc(NC(=O)c2cc(-c3ccc4c(c3)OCCO4)on2)c1	x	x	x	0.15µM*	x	x
CCC1Oc2ccccc2C(=O)N(CC(=O)c2ccc3c(c2)OCCO3)C1=O (centres undefined)	u	u	x	4.8µM*	x	u
N/C(=N\OC(=O)c1cccc(Cn2cc(C(F)(F)F)ccc2=O)c1)c1ccccc1	-3%	2%	x	u	x	-5%
